Screens from PubChem.
Hits are enriched below; roughly 9% of the tested compounds scored in any of these assays.
JMJD2A Tudor inh = qHTS Assay for Inhibitors of JMJD2A-Tudor Domain; AlphaScreen JMJD2A-Tudor / H3K4me3 peptide binding; Potency, µM (series often up to 114 µM), without a hit: at the top dose activity change, negative = inhibition, most hits filed as inhibitors; hit rate 4.4% among 390,000; also: % is scaled to controls: 0 for no effect and ±100 for the full control effect; nearly all actives have a fitted effect of over 50% in size
BAZ2B inh = qHTS Assay for Inhibitors of BAZ2B. Bromodomain adjacent to zinc finger domain protein 2B (Homo sapiens), Q9UIF8. AlphaScreen BAZ2B-H3K14Ac peptide displacement. Potency, µM (doses to about 114 µM), inactives show top-dose activity change, negative = inhibition, most hits filed as inhibitors. hit rate 4.4% among 360,000. AID 504333, 2011; also: % is scaled to controls: 0 for no effect and ±100 for the full control effect; nearly all actives have a fitted effect of over 60% in size
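BAZ2B 50 nM plus b-H3(5-23)K14Ac 50 nM, PBS pH 7.4/0.01% Tween-20, 30 min RT; compound added (max 110 uM), 30 min RT; streptavidin donor/Ni-chelate acceptor beads 10 ug/mL final, 20 min dark; AlphaScreen read.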
PLK1 PBD inh = qHTS for Inhibitors of PLK1-PDB (polo-like kinase 1 - polo-box domain): Primary Screen; Serine/threonine-protein kinase PLK1 (Homo sapiens), P53350; Plk1 PBD binding of FITC phosphopeptide, fluorescence polarization; Potency, µM, without a hit: max response, negative = inhibition, most hits filed as inhibitors; hit rate 2.8% among 360,000; AID 720504, 2013; also: series mostly up to about 57 µM; % is scaled to controls: 0 for no effect and ±100 for the full control effect; nearly all actives have a fitted effect of over 65% in size
G9a inh = qHTS Assay for Inhibitors of Histone Lysine Methyltransferase G9a; Potency, µM (series often up to 102 µM), inactives show top-dose activity, negative = inhibition, actives largely listed as inhibitors; hit rate 8.8% among 350,000; G9a H3K9 monomethylation, AlphaScreen, 2 h; AID 504332, 2011; Histone-lysine N-methyltransferase EHMT2 (Homo sapiens), Q96KQ7; also: % is scaled to controls: 0 for no effect and ±100 for the full control effect; nearly all actives have a fitted effect of over 75% in size
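Step 1: enzyme (final 20 nM) with compound, 15 min RT. Step 2: substrate peptide 500 nM and SAM 20 uM, 2 h RT. Step 3: anti-H3K9me1 antibody and AlphaScreen beads, 10 min, then plate read.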
HP1b chromo inh = HTS for Inhibitors of HP1-beta Chromodomain Interactions with Methylated Histone Tails | Chromobox protein homolog 1 (Homo sapiens), P83916 | AlphaScreen HP1-beta / biotin-H3K9me3 peptide binding | Potency, µM (doses to about 114 µM), inactives show at the top dose activity change, negative = inhibition, usual class: inhibitors | hit rate 0.56% among 390,000 | AID 540317, 2011; also: nearly all actives have a fitted effect of over 70% in size
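HP1-beta protein (50 nM final) preincubated 30 min at room temperature with biotinylated H3(1-18)K9me3 peptide (50 nM) in PBS pH 7.4, 0.01% Tween-20, then compound added for 30 min. AlphaScreen streptavidin donor/nickel chelate acceptor beads (10 ug/mL final), 30 min dark, luminescence read.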
12-LOX inh = Primary qHTS assay for inhibitors of human arachidonate 12S-lipoxygenase (ALOX12): Round 2; Polyunsaturated fatty acid lipoxygenase ALOX12 (Homo sapiens), P18054; purified 12hLO, xylenol orange hydroperoxide absorbance; hit rate 1.1% among 580,000; Potency, µM (doses to about 108 µM), without a hit: top-dose activity change, negative = inhibition, actives largely listed as inhibitors; also: % is scaled to controls: 0 for no effect and ±100 for the full control effect
Target sequence (P18054 whole entry, looked up): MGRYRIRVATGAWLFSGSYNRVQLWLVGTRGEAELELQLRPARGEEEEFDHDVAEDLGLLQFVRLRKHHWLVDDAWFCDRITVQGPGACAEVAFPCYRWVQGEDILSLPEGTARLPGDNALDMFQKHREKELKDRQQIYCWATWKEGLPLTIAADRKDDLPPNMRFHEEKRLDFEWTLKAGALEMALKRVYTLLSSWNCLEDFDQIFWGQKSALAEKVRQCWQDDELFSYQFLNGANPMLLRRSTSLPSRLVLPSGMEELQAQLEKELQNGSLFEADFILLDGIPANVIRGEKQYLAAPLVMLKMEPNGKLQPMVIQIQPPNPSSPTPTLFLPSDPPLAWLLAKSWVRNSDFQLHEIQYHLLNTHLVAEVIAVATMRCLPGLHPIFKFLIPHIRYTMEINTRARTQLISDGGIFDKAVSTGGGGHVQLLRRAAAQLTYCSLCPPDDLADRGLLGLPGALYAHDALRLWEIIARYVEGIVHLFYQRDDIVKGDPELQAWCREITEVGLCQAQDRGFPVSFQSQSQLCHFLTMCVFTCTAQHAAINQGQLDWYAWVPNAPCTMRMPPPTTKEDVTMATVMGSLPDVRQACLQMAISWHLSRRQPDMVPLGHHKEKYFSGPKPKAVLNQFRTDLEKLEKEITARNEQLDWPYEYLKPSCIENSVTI
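Hydroperoxide product was detected by ferrous iron/xylenol orange as the 573 to 405 nm absorbance ratio. Arachidonic acid at 40 uM (final) was turned over for 30 min at room temperature by 150 nM human 12hLO, pH 7.0 Hepes buffer, after 15 min compound preincubation.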
* = called active by the depositor; ? = inconclusive; . = not tested or not shown; ! = not active in a repeat; [ ] = dose if it differs, or a comment. Calls follow the shape of the dose curve; as a rule, active = well fitted curve in the direction sought with a large enough effect; inconclusive = small, poorly fitted or top-dose-only effect, or another doubt; inactive = no such curve, though single readings can be large; an effect the other way counts as inactive or inconclusive. Potency is read from the fitted curve at half-maximal effect.

SMILES	JMJD2A Tudor inh	BAZ2B inh	PLK1 PBD inh	G9a inh	HP1b chromo inh	12-LOX inh
CNS(=O)(=O)c1ccc(NC(=O)c2ccccn2)cc1	13µM*	7%	-11%	11%[59 µM]	-4%	-10%
Cc1ccc2c(c1)c1c3n2CCN(C(=O)Cn2c(-c4ccccc4)noc2=O)C3CCC1 (configuration not stated)	-35%	7%	-3%	-11%	-4%	0%
COc1ccc(NC(=S)Nc2ccccc2F)c(OC)c1	-11%	-2%	-5%	11%	14%	?
COc1ccc2c(c1)c1nc3ccccc3nc1n2CCn1c(=O)oc2ccccc21	-5%	-4%	45%	-10%[59 µM]	55%	-1%
O=C(c1nc2ccc(Cl)cn2c1CN1CCCC1)N1CCc2ccccc2C1	?	?	-27%	79µM*	9%	29%
COc1ccc2c(c1)NC(c1ccc(N(C)C)cc1)c1cccn1-2 (configuration not stated)	21%	-3%	0%	79µM*	102%	?
CCOC(=O)C1=C(C)NC2=C(C(=O)CCC2)C1c1cn(Cc2ccc(Cl)cc2Cl)nc1-c1ccccc1 (configuration not stated)	0%	41%	-14%	26%[59 µM]	31%	-7%
CCN1C(=S)N[C@@H](c2ccccc2)C(C(=O)OC)=C1C	-21%	-36%	1%	3%[12.7 µM]	36%	-28%
CCC(C)C1=CC(=Nc2c(C)n(C)n(-c3ccccc3)c2=O)C=C(C(C)CC)C1=O (configuration not stated)	?	3.5µM*	-12%	?	-20%	-13%
CN(C)c1ccc(C=Cc2ccnc3ccccc23)cc1N	.	.	-12%	.	.	?
CCN1CCN(c2nc(-c3cccnc3)nc3ccccc23)CC1	89µM*	-34%	-8%	?	5%	-29%
Cc1cccc(-n2c(-c3ccncc3)n[nH]c2=S)c1	28µM*	3%	-10%	1.3µM*	4%	?
Cc1ccc(N=Cc2nc(/C=C/c3cccc([N+](=O)[O-])c3)oc2O)cc1	-15%	-7%	-7%	-14%	18%	-10%
N#CC(c1ccccc1)c1cccc(Cl)n1 (configuration not stated)	3%	8%	-10%	9%	60%	-8%
Cc1cc(=O)[nH]c(NN=C2CCCCC2C)n1 (configuration not stated)	0.89µM*	.	-5%	.	-24%	33%
O=C1CC(N2CCOCC2)=NN1c1ccc([N+](=O)[O-])cc1	-35%	-26%	-4%	.	-4%	25%
COc1cccc(CN2CCC(N3CC(OCC4CC4)C34CCCCC4)CC2)n1 (configuration not stated)	.	.	.	.	.	90%
c1ccc(-c2[nH]ncc2-c2ccnc3ccccc23)nc1	.	.	.	.	.	11%
Cc1cc(C)c(OCCOCCN(C)C)c(Br)c1	25µM*	?	-2%	10µM*	?	-34%
CCc1nn2c(=O)cc(COc3ccc(/C=C4\C(=N)N5N=C(C)SC5=NC4=O)cc3)nc2s1	56µM*	50µM*	?	-13%[59 µM]	15%	-4%
CCOC(=O)c1ccc(NC(=S)NC2CCCC2)cc1	-8%	0%	-9%	23%[59 µM]	40%	-26%
COc1cc2c(cc1OC)-c1cc(=Nc3c(C)cc(C)cc3C)n(C)c(=O)n1CC2	?	.	.	21µM*	-25%[57 µM]	.
O=C(CSc1nnc(-c2ccco2)n1-c1ccccc1)N1CCN(C(=O)c2ccco2)CC1	-31%[11.4 µM]	-3%	9.5µM*	-5%[12.7 µM]	-14%	24%
CC(=O)C1=C(c2ccccc2)NC(=S)NC1c1ccc(O)c(O)c1 (configuration not stated)	-16%	?	-13%	8.9µM*	24%	?
Cc1cc(C)c2nc(NC(=O)C3CC(=O)N(Cc4ccco4)C3)sc2c1 (configuration not stated)	?	40µM*	-14%	-26%[59 µM]	?	?
SMILES	JMJD2A Tudor inh	BAZ2B inh	PLK1 PBD inh	G9a inh	HP1b chromo inh	12-LOX inh
Cc1ccc(SC(C)C(=O)Nc2ccc(S(=O)(=O)N3CCOCC3)cc2)cc1 (configuration not stated)	-13%	-8%	6%	-22%[59 µM]	7%	-20%
Cn1nc(C(=O)Nc2sc3c(c2C#N)CCCC3)ccc1=O	-1%	.	-4%	-45%	19%	11%
CN1/C(=C/c2cccc[n+]2C)Sc2ccccc21	?	?	-7%	25µM*	47%	0%
CC(O)CN(CC(C)O)c1ccc2c(c1)Cc1cc([N+](=O)[O-])ccc1-2 (configuration not stated)	-1%	.	28%	.	27%	0%
CCCCc1cc(=O)oc2c(CN(C)C)c(O)c(Cl)cc12	16µM*	8%	-11%	-3%[12.7 µM]	-4%	-11%
COc1ccc(OC)c(CN2CCN(Cc3ccc(OC)c(OC)c3OC)CC2)c1	.	.	-17%	.	.	?
CCN(c1ccccc1)S(=O)(=O)c1ccc(Cl)c(NC(=O)COC(=O)c2cc(O)c3ccccc3c2O)c1	.	50µM*	.	?	.	.
O=C(O)c1cccc2cc(-c3ccccc3)oc(=O)c12	-14%	-8%	1%	2%	32%	-40%
O=C(CC(=O)N/N=C/c1ccccc1[N+](=O)[O-])N/N=C/c1ccccc1[N+](=O)[O-]	.	.	.	.	.	-6%
O=C(NC1CC1)c1nc2sccn2c1Br	.	.	.	.	.	80%[176 µM]
COc1cccc(C2=NOC(C(=O)Nc3ccccc3SC)C2)c1 (configuration not stated)	-5%[57.1 µM]	3%	30µM*	-4%[59 µM]	-18%	-5%
S=c1nccc(-c2ccccc2)[nH]1	.	.	.	.	.	13µM*
CCC(c1ccc(O)c(O)c1)C(CC)c1ccc(O)c(O)c1 (configuration not stated)	79µM*	.	?	.	?	.
CCN(CC)CCCC(C)NC(=O)c1c(NC(=O)c2ccccc2)sc2c1CCCC2 (configuration not stated)	45µM*	-14%	-10%	79µM*	-10%	?
CC(C)(C)NC(=O)NC(=O)COC(=O)COc1ccc(Cl)cc1Cl	-29%	5%	12µM*	4%	1%	-8%
O=[N+]([O-])c1ccc([C@H](O)[C@H](CO)N=Cc2ccccc2O)cc1	-27%	-2%	-8%	8.9µM*	50%	12%
O=C(Nc1ccccc1)C(Cl)C(=O)c1ccccc1 (configuration not stated)	-10%	3%	1.5µM*	4%[0.501 µM]	-10%	?
O=C(N/C(=C/c1ccc(F)cc1)C(=O)N1CCCCC1)c1ccco1	-13%	-16%	-5%	40%	16%	5%
